Source: PubChem BioAssay AID504332 (National Center for Advancing Translational Sciences (NCATS), 2011)
The whole screen tested about 350,000 compounds, of which about 31,000 (8.9%) were called active. Inconclusive results (about 15%) are left out. The sample holds actives, similar compounds and a random draw of the others, so the mix is not that of the screen. Values without a mark were called inactive. Calls follow the shape of the dose curve; as a rule, active = well fitted inhibition curve with a large enough effect; inconclusive = small, poorly fitted or top-dose-only effect; inactive = no such curve, though single readings can be large or run the other way.

What follows are molecules tested against Histone-lysine N-methyltransferase EHMT2 (Homo sapiens) (UniProt Q96KQ7) (assay: qHTS Assay for Inhibitors of Histone Lysine Methyltransferase G9a). Details: G9a H3K9 monomethylation, AlphaScreen, 2 h; series mostly up to 59 µM; activity, negative = inhibition: at the top concentration.
In short: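 Readings reflect AlphaScreen signal from monomethyl-H3K9 antibody detection. HMT at 20 nM; substrate b-H3K9 500 nM; cofactor SAM 20 uM; 2 h RT reaction; compounds tested as titrations in qHTS with 15 min preincubation.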
% is scaled to controls: 0 for no effect and ±100 for the full control effect; potency is read from the fitted curve at half-maximal effect.
Also: nearly all actives have a fitted effect of over 75% in size.

Sequence of Histone-lysine N-methyltransferase EHMT2 (Homo sapiens) (Q96KQ7 913-1193 limits assumed): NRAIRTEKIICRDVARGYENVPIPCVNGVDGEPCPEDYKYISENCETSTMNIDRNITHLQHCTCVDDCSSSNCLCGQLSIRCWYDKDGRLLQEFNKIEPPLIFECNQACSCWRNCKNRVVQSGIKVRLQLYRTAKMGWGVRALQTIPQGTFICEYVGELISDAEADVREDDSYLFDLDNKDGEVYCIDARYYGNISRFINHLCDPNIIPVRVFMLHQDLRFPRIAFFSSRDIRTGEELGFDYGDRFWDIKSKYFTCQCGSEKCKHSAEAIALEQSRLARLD

| Structure (SMILES) | activity, negative = inhibition | Potency |
| --- | --- | --- |
| COc1cccc(OCC(=O)Nc2ccccc2C(N)=O)c1 | 6.62% [at 12.7 µM] | – |
| Oc1ccccc1CN1CCN(C(c2ccccc2)c2ccccc2)CC1 | – | 28.2 µM (active) |
| Cc1c(C(=O)NCc2ccccc2Br)oc2ccc3c(c12)C(=O)CC(C)(C)O3 | -3.36% | – |
| COc1cc(OC)c(NC(=O)c2cnc(N3CCCC3)nc2C)cc1Cl | -4.36% [at 12.7 µM] | – |
| CN(C(=O)COC(=O)Cn1cnc2c1c(=O)n(C)c(=O)n2C)C1(C#N)CCCCC1 | 24% [at 12.7 µM] | – |
| O=C1N/C(=C/c2cccs2)C(=O)N1Cc1ccc(F)cc1 | -10.9% [at 102 µM] | – |
| CN(C(=O)c1ccno1)c1nnc(-c2cccnc2)s1 | 19.5% | – |
| COc1ccc(/C=N/Nc2cc(N3CCOCC3)nc(C)n2)c(OC)c1 | -10.8% [at 102 µM] | – |
| CC1=C(C(N)=O)C(c2ccc3c(c2)OCO3)n2nc(-c3cccc(C)c3)nc2N1 (configuration not stated) | – | 0.355 µM (active) |
| Cc1cc(C(=O)CCC(=O)NNC(=O)c2ccccc2O)c(C)s1 | 16.4% [at 102 µM] | – |
| COc1ccc(CCNC(=O)CSc2nnc(CNC(=O)c3cccs3)o2)cc1OC | 30% [at 12.7 µM] | – |
| COc1cccc(CN2CCNC(=O)C2CC(=O)N(C)CCc2ccccn2)c1 (configuration not stated) | – | 44.7 µM (active) |
| COc1ccc(C(CCN(Cc2ccc(OC)c(OC)c2)C(=O)CCl)c2ccccc2)cc1 (configuration not stated) | – | 50.1 µM (active) |
| O=C(c1cccc2ccccc12)N1CCN(c2ccccc2F)CC1 | – | 2.82 µM (active) |
| CC(=O)c1ccccc1OCc1ccc(C(=O)c2ccccc2)cc1 | 171% [at 102 µM] | – |
| CN(C)S(=O)(=O)c1ccc(N2CCCC2)c(C(=O)Nc2ccc(Br)cc2F)c1 | 26.4% [at 2.33 µM] | – |
| O=C(CSc1nccn1Cc1ccc(Cl)cc1)NCc1ccccc1 | -22.1% | – |
| O=C(c1cncc(Br)c1)N1CCN(c2ccc([N+](=O)[O-])cc2)CC1 | -29.7% | – |
| N#Cc1ccc(OCC(=O)NC(=O)NC2CCS(=O)(=O)C2)cc1 (configuration not stated) | -2.17% [at 12.7 µM] | – |
| O=C(NCCCN1CCCC1=O)c1ccc(S(=O)(=O)Nc2ccccc2)cc1 | 7.97% | – |
| S=c1[nH]nc(-c2cccs2)n1/N=C/c1cccs1 | – | 1.26 µM (active) |
| COc1ccc(CCNc2nc(-c3ccc(Cl)cc3)cc(C(F)(F)F)n2)cc1OC | 30.5% | – |
| Cn1c(=O)c2c(ncn2CC(=O)Nc2cccc(C(F)(F)F)c2)n(C)c1=O | 27.9% | – |
| CCCCOc1ccc(C(=O)N2CC(=O)Nc3ccc(Br)cc3C2c2ccc(F)cc2)cc1 (configuration not stated) | -34.7% | – |

| Structure (SMILES) | activity, negative = inhibition | Potency |
| --- | --- | --- |
| CC(=O)Nc1ccc(S(=O)(=O)Nc2nccc(/C=C/c3ccccc3F)n2)cc1 | -3.27% [at 102 µM] | – |
| CC(=O)Nc1ccc(S(=O)(=O)N2CCN(c3ccccc3)CC2)cc1 | 1.17% | – |
| CC(C)Nc1nnc(SCC(=O)/C=C2\N(C)c3ccccc3C2(C)C)s1 | -11.2% | – |
| Cc1ccc(-n2c(SCC(=O)N/N=C/C=C/c3ccccc3[N+](=O)[O-])nc3ccccc3c2=O)cc1 | -9.25% | – |
| CC(C)c1ccc(NC(=O)COC(=O)c2ccc(CN3CCCC3=O)cc2)cc1 | -8.03% [at 12.7 µM] | – |
| Cc1c(C)n2c(SCC(=O)N3CCCC3)nnc2[nH]c1=O | 6.3% | – |
| Cc1cc(C(=O)N/N=C\C(Br)=C\c2ccccc2)c(C)o1 | -42.4% [at 102 µM] | – |
| Cc1ccc(Nc2ccccc2N)cc1 | -112% | – |
| CC(C)COc1ccc(C(=O)OCC(=O)NCCC2=CCCCC2)cc1 | -4.08% [at 102 µM] | – |
| O=Cc1c(NCCCN2CCCC2=O)c2ccccc2[nH]c1=O | 20.8% [at 102 µM] | – |
| COc1ccc(-n2cnc3cc(NCc4ccco4)ccc32)cc1 | – | 44.7 µM (active) |
| Cc1cc(C)nc(N/N=C/c2ccc([N+](=O)[O-])o2)n1 | -49.2% [at 102 µM] | – |
| Cc1nn(-c2ccccc2)c(Cl)c1/C=C/C(=O)c1ccc(O)cc1 | – | 15.8 µM (active) |
| CC1Cc2cc(/C(O)=C3\C(=O)C(=O)N(CCN4CCOCC4)C3c3ccccc3F)ccc2O1 (configuration not stated) | 10% | – |
| CCN1CCN(CCCCOc2ccccc2F)CC1 | – | 10 µM (active) |
| COc1cccc(C(=O)Nc2ccc(N3CCN(C(=O)c4ccco4)CC3)cc2)c1 | -10.2% [at 102 µM] | – |
| Cc1oc2ccc(O)c(CN3CCCCC3)c2c1C(=O)Nc1cccc(C(F)(F)F)c1 | -4.04% | – |
| CCC(C)N(C(=O)COC(=O)c1nc(Cl)ccc1Cl)C1CCS(=O)(=O)C1 (configuration not stated) | -0.744% [at 0.501 µM] | – |
| CC[C@H](C)C(=O)N[C@H]1CCCN1C(=O)/C=C/c1ccccc1 | 11.1% [at 2.33 µM] | – |
| CC(C)CC(=O)Nc1cc(C(F)(F)F)ccc1N1CCOCC1 | -30.9% | – |
| CS(=O)(=O)Nc1cccc(C2=NN(C(=O)c3cccc(F)c3)C(c3cccs3)C2)c1 (configuration not stated) | -0.685% [at 102 µM] | – |
| CC1CCCC(C)N1C(=O)CSc1nnnn1C1CCCC1 (configuration not stated) | 3.58% [at 102 µM] | – |
| CC(C)NC(=O)c1ccc(Cl)cc1Cl | -27.2% [at 102 µM] | – |
